PubChem BioAssay (EPA / NIEHS)
Records with an inconclusive call do not appear. Activity calls are given as the source filed them. The calls were made as follows, unless noted: active = hit-call score of the fitted dose curve at least 0.9, where 1 is the maximum; inactive = score below 0.9.

Assays:
[1] = CCTE_Harrill_HTTr_Viability_DMEM_24hr: (Pilot) CCTE's 24-hour Cell Viability Assessment for the High-Throughput Transcriptomics (HTTr) Platform, in MCF-7 cells cultured in DMEM + 10% fetal bovine serum, Harrill Lab (AID 2283975)
In short: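 Pilot study: propidium iodide dye exclusion, imaged by high content microscopy, after 24 h compound exposure (eight concentrations) in MCF-7 cultured in DMEM + 10% fetal bovine serum; DMSO served as negative control and baseline.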

[2] = CCTE_Harrill_HTTr_Viability_PRF_DMEM_6hr: (Pilot) CCTE's 6-hour Cell Viability Assessment for the High-Throughput Transcriptomics (HTTr) Platform, in MCF-7 cells cultured phenol red-free DMEM + 10% charcoal-stripped fetal bovine serum, Harrill Lab (AID 2283976)
In short: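 Membrane integrity by high-content imaging of propidium iodide uptake, six hours after dosing with eight concentrations. Cells: MCF-7 grown in phenol red-free DMEM plus 10% charcoal-stripped serum; DMSO serves as baseline for bidirectional fits.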

[3] = CCTE_Harrill_HTTr_Viability_PRF_DMEM_12hr: (Pilot) CCTE's 12-hour Cell Viability Assessment for the High-Throughput Transcriptomics (HTTr) Platform, in MCF-7 cells cultured in phenol red-free DMEM + 10% charcoal-stripped fetal bovine serum, Harrill Lab (AID 2283977)
In short: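 Membrane integrity was scored via propidium iodide dye exclusion imaging, fitted in both directions relative to DMSO. Compounds ran as eight-point dilutions for 12 hours on MCF-7 grown in phenol red-free DMEM plus 10% charcoal-stripped serum.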

[4] = CCTE_Harrill_HTTr_Viability_PRF_DMEM_24hr: (Pilot) CCTE's 24-hour Cell Viability Assessment for the High-Throughput Transcriptomics (HTTr) Platform, in MCF-7 cells cultured in phenol red-free DMEM + 10% charcoal-stripped fetal bovine serum, Harrill Lab (AID 2283980)
In short: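 Propidium iodide exclusion imaged at 24 h after dosing scores viability; cells were MCF-7 grown in phenol red-free DMEM plus 10% charcoal-stripped serum, tested in eight concentrations, fitted in both directions against DMSO.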

[5] = CCTE_Harrill_HTTr_Apoptosis_DMEM_6hr: (Pilot) CCTE's 6-hour Apoptosis Assessment for the High-Throughput Transcriptomics (HTTr) Platform, in MCF-7 cells cultured in DMEM + 10% fetal bovine serum, Harrill Lab (AID 2283981)
In short: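 MCF-7 cells grown in DMEM + 10% FBS were exposed for 6 hours to an eight-point dilution series. CellEvent Caspase 3/7 Green signal was imaged; activity fitted bidirectionally against DMSO.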

[6] = CCTE_Harrill_HTTr_Apoptosis_DMEM_12hr: (Pilot) CCTE's 12-hour Apoptosis Assessment for the High-Throughput Transcriptomics (HTTr) Platform, in MCF-7 cells cultured in DMEM + 10% fetal bovine serum, Harrill Lab (AID 2283982)
In short: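 Caspase-3/7 activity was measured by high-content imaging (CellEvent Caspase 3/7 Green) after a 12-hour exposure of MCF-7 cells grown in DMEM with 10% FBS. Eight-point concentration series, fitted bidirectionally against vehicle.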

[7] = CCTE_Harrill_HTTr_Apoptosis_DMEM_24hr: (Pilot) CCTE's 24-hour Apoptosis Assessment for the High-Throughput Transcriptomics (HTTr) Platform, in MCF-7 cells cultured in DMEM + 10% fetal bovine serum, Harrill Lab (AID 2283983)
Excerpt: This is a cell-based assay that evaluates apoptosis using high content imaging to evaluate activation of caspase-3/7 using the CellEvent Caspase 3/7 Green detection reagent in 384-well format.One of seven assay components measured from the CCTE_Harrill_HTTr_Apoptosis assay. This was part of a pilot experiment. This is a cell-based assay that evaluates apoptosis in MCF-7 cells cultured in DMEM + 10% fetal bovine serum. High content imaging is used to evaluate activation of caspase-3/7 using the CellEvent Caspase 3/7 Green detection reagent. Measurements are taken at 24 hours after chemical dosing in 384-well format.The assay component endpoint CCTE_Harrill_HTTr_Apoptosis_DMEM_24hr was analyzed with bidirectional fitting relation to DMSO as the negative control and baseline of activity. Using a type of viability reporter, gain-of-signal activity can be used to evaluate activation of caspase-3/7 using the CellEvent Caspase 3/7 Green detection reagent to understand changes in apoptosis. To generalize the intended target to other relatable targets, this assay endpoint is annotated to cell cycle, where the subfamily is apoptosis.
Chemicals were tested in MCF7 cells in an eight point dilution series with a twenty-four hour exposure duration.

[8] = CCTE_Harrill_HTTr_Apoptosis_PRF_DMEM_6hr: (Pilot) CCTE's 6-hour Apoptosis Assessment for the High-Throughput Transcriptomics (HTTr) Platform, in MCF-7 cells cultured phenol red-free DMEM + 10% charcoal-stripped fetal bovine serum, Harrill Lab (AID 2283984)
In short: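 Caspase-3/7 activity (CellEvent Green) read by high-content imaging 6 h after dosing, eight concentrations. Cells: MCF-7, phenol red-free DMEM with 10% charcoal-stripped serum. Curves fit both directions against DMSO.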

[9] = CCTE_Harrill_HTTr_Apoptosis_PRF_DMEM_24hr: (Pilot) CCTE's 24-hour Apoptosis Assessment for the High-Throughput Transcriptomics (HTTr) Platform, in MCF-7 cells cultured in phenol red-free DMEM + 10% charcoal-stripped fetal bovine serum, Harrill Lab (AID 2283986)
In short: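 Eight concentrations tested for 24 h on MCF-7 grown in charcoal-stripped serum, phenol red-free DMEM. High content imaging of CellEvent Caspase 3/7 Green signal gives apoptosis read-out, fitted both ways relative to DMSO.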

[10] = TOX21_TR_RXR_BLA_Antagonist_Followup_viability: Viability Assessment in the Tox21 Thyroid Hormone Receptor beta Retinoid X Receptor alpha (RXRa) Antagonism Beta-lactamase (BLA) Follow-Up Assay (AID 2283979; active = hit-call score of the fitted dose curve at least 0.9, where 1 is the maximum)
In short: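 RXRa-bla HEK293T cells (2,500/well, phenol red-free DMEM, 2% charcoal-stripped FBS) were attached 5 h, then exposed to compounds at 11 concentrations in triplicate for 16 h at 37C. Viability measured by CellTiter-Glo ATP luminescence, bidirectional fitting versus DMSO.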

Measured: outcome

CC(C)C(=O)Nc1ccc([N+](=O)[O-])c(C(F)(F)F)c1
not listed: [10]
inactive: all other assays above

Cc1nccn1-c1ccc(Sc2cccc(C3(C(N)=O)CCOCC3)c2)cc1
inactive: [10]
